Measurements: the supplement of paper PMC3545927
The list shows a part of the results. How many sequences the whole screen found active is unknown.

Target: furin, P09958
Experiment: furin cleavage Z-score vs untreated control; higher = more cleavage, active = 3.5 or more, inactive = 1 or less, 8 variable residues between constant flanks
Outline: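 The cleavage Z-score was derived for purified furin acting on 8-mer peptides held on magnetic beads and fused to a cDNA oligonucleotide. Digests lasted 7.5, 15 or 30 min at 1:10 enzyme:substrate in 50 mM HEPES pH 7.5 with CaCl2 and NaCl. Sequencing counts of released DNA, log-transformed against furin-free reactions, were lowess-adjusted and scaled by median absolute deviation.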

Chain of furin, P09958 (P09958 whole entry): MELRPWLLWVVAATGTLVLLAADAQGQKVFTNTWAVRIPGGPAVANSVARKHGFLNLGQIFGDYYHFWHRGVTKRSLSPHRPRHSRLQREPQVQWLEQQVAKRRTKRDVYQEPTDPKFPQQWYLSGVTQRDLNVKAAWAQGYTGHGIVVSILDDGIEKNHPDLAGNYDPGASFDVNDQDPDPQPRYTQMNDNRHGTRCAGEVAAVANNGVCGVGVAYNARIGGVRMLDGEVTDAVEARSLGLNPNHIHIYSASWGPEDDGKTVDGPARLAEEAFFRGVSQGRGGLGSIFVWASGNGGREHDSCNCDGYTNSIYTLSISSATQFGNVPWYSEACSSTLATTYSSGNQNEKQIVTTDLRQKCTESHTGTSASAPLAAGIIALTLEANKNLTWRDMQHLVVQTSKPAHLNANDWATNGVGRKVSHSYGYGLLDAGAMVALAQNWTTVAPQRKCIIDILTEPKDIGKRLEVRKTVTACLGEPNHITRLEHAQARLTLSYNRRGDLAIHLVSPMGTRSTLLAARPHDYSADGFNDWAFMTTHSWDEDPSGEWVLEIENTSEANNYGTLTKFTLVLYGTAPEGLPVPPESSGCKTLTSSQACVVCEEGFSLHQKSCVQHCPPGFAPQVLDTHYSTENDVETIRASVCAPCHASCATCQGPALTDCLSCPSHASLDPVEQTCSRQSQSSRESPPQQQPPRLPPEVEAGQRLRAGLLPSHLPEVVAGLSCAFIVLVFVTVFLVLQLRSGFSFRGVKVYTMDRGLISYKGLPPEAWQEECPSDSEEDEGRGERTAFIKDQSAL

Sequence	furin cleavage Z-score (7.5 min)	furin cleavage Z-score (15 min)	furin cleavage Z-score (30 min)
CAEMTTPCSGAGNASASA [HC1966]	-0.105 (inactive)	-0.176 (inactive)	-0.555 (inactive)
CASSEANAEDAGNASASA [HC1365]	-1.29 (inactive)	-2.48 (inactive)	-1.24 (inactive)
CAVAGALVAFAGNASASA [HC1090]	1.08	-1.61 (inactive)	-0.599 (inactive)
CARLKRSPDKAGNASASA [FS-2277]	9.81 (active)	12.1 (active)	8.68 (active)
CARLTRSNSKAGNASASA [FS-1750]	-0.152 (inactive)	1.68	-1.49 (inactive)
CARLKRFSMVAGNASASA [FS-2705]	1.5	0.596 (inactive)	2.46
CARSKRDVGSAGNASASA [FS-2379]	11.6 (active)	11.3 (active)	8.54 (active)
CARSKRRKYSAGNASASA [FS-2380]	0.793 (inactive)	-0.279 (inactive)	0.723 (inactive)
CARSKRDGSEAGNASASA [FS-1868]	3.53 (active)	5.29 (active)	5.43 (active)
CARSKRDISSAGNASASA [FS-3083]	9.51 (active)	11.2 (active)	9.07 (active)
CARSKKIFGSAGNASASA [FS-2405]	-1.12 (inactive)	-0.175 (inactive)	0.546 (inactive)
CARSGRVVGSAGNASASA [FS-3235]	-1.67 (inactive)	0.0813 (inactive)	0.573 (inactive)
CALATRSFGSAGNASASA [HC1334]	-0.496 (inactive)	0.424 (inactive)	-0.551 (inactive)
CARAGRDVGSAGNASASA [FS-1989]	2.62	3.76 (active)	2.8
CARSYRGISSAGNASASA [FS-2093]	1.39	-0.63 (inactive)	0.639 (inactive)
CAHIDLLVGSAGNASASA [HC291]	-0.513 (inactive)	-1.31 (inactive)	-1.06 (inactive)
CASTPCSAFLAGNASASA [HC2547]	-0.397 (inactive)	-0.0879 (inactive)	0.628 (inactive)
CAQKLPINALAGNASASA [HC1380]	0.17 (inactive)	-0.107 (inactive)	-0.819 (inactive)
CAGDFHYVTGAGNASASA [HC1209]	-0.771 (inactive)	-0.551 (inactive)	-1.55 (inactive)
CATTPPSGSWAGNASASA [HC60]	-1.04 (inactive)	-0.299 (inactive)	-0.554 (inactive)
CASYANGSGPAGNASASA [HC397]	0.376 (inactive)	-1.07 (inactive)	0.0876 (inactive)
CADKEVVTSTAGNASASA [HC2294]	-0.414 (inactive)	-0.137 (inactive)	-0.18 (inactive)
CAIRSRVLREAGNASASA [FS-804]	12.6 (active)	10.5 (active)	8.33 (active)

Sequence	furin cleavage Z-score (7.5 min)	furin cleavage Z-score (15 min)	furin cleavage Z-score (30 min)
CAIRQVGDFHAGNASASA [HC1207]	-0.371 (inactive)	-0.615 (inactive)	-1.78 (inactive)
CAIRSALKRPAGNASASA [FS-444]	0.37 (inactive)	-0.823 (inactive)	-0.407 (inactive)
CAALKRPVEQAGNASASA [FS-2858]	-1.15 (inactive)	-0.538 (inactive)	-0.285 (inactive)
CAAEVRSKRRAGNASASA [FS-3]	4.87 (active)	4.38 (active)	5.1 (active)
CAGENCGYRRAGNASASA [HC1506]	-0.528 (inactive)	-0.187 (inactive)	-0.341 (inactive)
CAAERRSVIRAGNASASA [FS-1666]	-0.389 (inactive)	-2.19 (inactive)	-0.341 (inactive)
CAALKRSKRRAGNASASA [FS-1445]	11.5 (active)	10.6 (active)	8.09 (active)
CAPLRRSKRRAGNASASA [FS-1148]	9.4 (active)	9.64 (active)	8.71 (active)
CAEVVPSTWVAGNASASA [HC140]	-0.678 (inactive)	-0.107 (inactive)	0.5 (inactive)
CAESAGVQEDAGNASASA [HC1533]	-0.496 (inactive)	-1.46 (inactive)	-0.975 (inactive)
CAQLFTFSPRAGNASASA [HC305]	-0.105 (inactive)	-0.574 (inactive)	0.219 (inactive)
CASIFLLALLAGNASASA [HC248]	-0.433 (inactive)	-0.299 (inactive)	-0.909 (inactive)
CAGNWFGCTWAGNASASA [HC434]	2	1.1	-0.112 (inactive)
CARAHRSVLAAGNASASA [FS-1943]	-0.832 (inactive)	-0.15 (inactive)	2.24
CAAVTHINSVAGNASASA [HC1428]	-1.27 (inactive)	-0.864 (inactive)	-0.253 (inactive)
CANRKRSKRRAGNASASA [FS-1240]	10.6 (active)	10.8 (active)	8.12 (active)
CASRKRSFFRAGNASASA [FS-3137]	-0.305 (inactive)	2.22	0.35 (inactive)
CATRARSLRFAGNASASA [FS-1099]	-0.222 (inactive)	2.2	1.03
CATCSRHKRRAGNASASA [FS-96]	4.62 (active)	7.75 (active)	7.17 (active)
CANRKRNKKQAGNASASA [FS-1239]	0.136 (inactive)	0.864 (inactive)	2.02
CAFRSRSLREAGNASASA [FS-774]	5.16 (active)	6.5 (active)	6.69 (active)
CAFRSRSKRRAGNASASA [FS-773]	8.16 (active)	8.31 (active)	7.71 (active)
